Experimental data taken from PubChem BioAssay AID1259343 (VanderVen Lab, College of Veterinary Medicine, Cornell …, 2017).
Out of some 6,200 compounds screened, about 2,900 (47%) were called active. So high a share suggests a set chosen from earlier hits. Some of the results follow. Unmarked numbers belong to inactive results. Rule as the data show it: active = inhibition above about 50%; inactive = the rest.

Test: Mycobacterium tuberculosis growth inhibition, primary screen (AID 1259343)
Details: inhibition: at 10 µM, stronger effect = higher value; outcome: 10 uM

Structure (SMILES)	inhibition
COC(=O)CSCCOc1ccc(OCCSCC(=O)OC)cc1	88.5% (active)
NC(=O)c1ccc(CSCc2cccc(F)c2)cc1	19.5%
O=C(COc1ccc2oc3c(c2c1)CCCC3)NCc1cccnc1	-6.78%
NC(=O)c1ccccc1OCc1ccccc1C(F)(F)F	42.9%
O=C(NCC1CC1)N1Cc2ccccc2C(c2ccccc2)C1 (stereo not given)	8.6%
CCNC(=S)n1ncc(C(=O)OCC)c1N	-17%
O=C(Nc1ccc(-n2cccn2)cc1)C1CCN(Cc2ccccn2)CC1	90.4% (active)
Cn1nc(C(F)(F)F)cc1-c1ccc(C(=O)O)s1	46.4%
NC(Cc1ccc(C(F)(F)F)cc1)c1csc(Nc2cnccn2)n1 (stereo not given)	53% (active)
CCCc1nc(CN(C)c2nc(C)nc3sccc23)no1	14.1%
CCn1nnc2c(=O)n(CC(=O)c3ccc(OC)cc3)cnc21	77.2% (active)
Cc1cc(C)c(S(=O)(=O)NC(C)c2ccccc2)c(C)c1 (stereo not given)	9.74%
CC[C@@H](C(=O)[C@@H](C)[C@@H](O)[C@H](C)[C@@H]1O[C@@H]([C@@H](CC)C(=O)O)CC[C@@H]1C)[C@H]1OC2(C=C[C@@H](O)[C@]3(CC[C@@](C)([C@H]4CC[C@](O)(CC)[C@H](C)O4)O3)O2)[C@H](C)C[C@@H]1C (stereo not given in full)	100% (active)
COc1ccc(C2CC(=O)C3=C(C2)NC(C)=C(C#N)C3c2ccc(Cl)c(Cl)c2)cc1 (stereo not given)	-9.69%
Cc1cc(=O)[nH]c(-n2nc(-c3cccs3)cc2NC(=O)c2c(F)cccc2Cl)n1	99.6% (active)
CC(C)CN(CC(=O)Nc1cc(C(C)(C)C)nn1-c1ccc(Cl)c(Cl)c1)C(=O)Nc1ccc(C(F)(F)F)cc1	38.3%
Oc1cc(OCCN2CCN(Cc3ccc4c(c3)OCO4)CC2)ccc1-c1[nH]ncc1-c1ccccc1	81.6% (active)
CC(C)(C)c1nc2sc3c(c2c(=O)o1)CCCC3	25.7%
CN(Cc1ccc(F)cc1F)C(=O)NCc1ccccc1	93% (active)
Cc1cnc(NC(=O)c2ccc(N(C)C3CCCCC3)cc2)s1	45.9%
O=[N+]([O-])c1cnc(Nc2ccc(Cl)cc2)c([N+](=O)[O-])c1	58.3% (active)
O=C(Nc1nc(-c2ccco2)c(-c2ccco2)s1)c1cnccn1	-27.4%
Cc1cccc(CN(CCN2CCOCC2)Cc2ccc(C(O)(c3cccc(F)c3)c3cccc(F)c3)o2)c1	17.9%
CCc1ccsc1CNC(=O)c1sccc1Br	24.1%
Nc1nnc(Sc2ncc([N+](=O)[O-])s2)s1	102% (active)

Structure (SMILES)	inhibition
Cc1cc(C)cc(-c2nnc(SCc3cc(C)on3)o2)c1	34.2%
O=C(Nc1ccc(Oc2ccccc2F)cc1)C1CCN(C(=O)C2CCCO2)CC1 (stereo not given)	inactive
CN1CCc2c(sc(NC(=O)CS(=O)(=O)c3ccccc3)c2-c2nc3ccccc3s2)C1	25.4%
O=C(NN=Cc1ccc(O)cc1)c1cc(C23CC4CC(CC(C4)C2)C3)[nH]n1	16.7%
CCCSc1nnc(SCC(=O)Nc2nc(C)cs2)s1	90.9% (active)
COC(=O)C1=C(C(=O)OC)SC(=CC(=S)c2ccc(OC)cc2)S1	82.8% (active)
COc1cccc(CC(=O)Nc2ccc3c(c2)CCC3)c1	-43.3%
O=C(O)C1Nc2ccc3ccccc3c2C2C=CCC12 (stereo not given)	16.2%
Cc1cc(NC(=O)C2CCC2)n(-c2ccc(C(F)(F)F)cn2)n1	79.6% (active)
Clc1ccc(-c2noc(CN3CCCN(c4ncccn4)CC3)n2)cc1	77.6% (active)
O=c1oc(-c2ccco2)nc2ccc(Br)cc12	41.6%
COc1ccc(-c2noc(CN3CCCC(C(=O)c4ccccc4)C3)n2)cc1 (stereo not given)	27.8%
CC(C)CC1=NN(C(=O)c2cccc(Br)c2)C(O)(C(F)(F)F)C1 (stereo not given)	23%
COc1ccccc1-c1noc2nc(OCc3ccccc3)ccc12	95.3% (active)
C=CCNc1nc(NCCCN2CCCC2=O)c2sc(-c3ccccc3)cc2n1	24.9%
CNC(=S)Nc1ccc(Oc2ccc(NC(=S)NC)cc2)cc1	79.6% (active)
COc1cc(C(=O)C=Cc2ccc(OC(F)F)cc2)ccc1O	17.6%
FC(F)(F)c1cccc(-c2nnn(Cc3ncc(-c4ccccc4)o3)n2)c1	58.2% (active)
CC(C)c1ccc(C(=O)Nc2nnc(C(C)C)s2)cc1	90% (active)
COC(=O)CC(=O)N1CCC(Cc2ccc(-c3ccccc3)cc2)CC1	87% (active)
O=C(CSc1nnc(SCC(=O)c2cccs2)s1)c1cccs1	96.8% (active)
FC(F)(F)c1ccnn1-c1nc(-c2ccc(Br)cc2)cs1	16.4%
Cc1cnc(NC(=O)CCc2nc(C(C)(C)C)no2)s1	-2.31%
COC(=O)COc1cc(Cl)c(Cl)cc1Cl	77.4% (active)
COc1ccc(OCCN(C)S(=O)(=O)c2ccc3c(c2)CCC3)cc1	48%

Structure (SMILES)	inhibition
COC(=O)c1ccc(NS(=O)(=O)c2ccccc2Br)s1	43.4%
CC(C)CCNc1nc(C(=O)OC(C)C(N)=O)cs1 (stereo not given)	20.4%
COc1cc(-c2c(NC(=O)CC(C)C)oc3c(C)cccc3c2=O)cc(OC)c1OC	-22.3%
COc1ccccc1C(C)(C)C(=O)n1nc(C(F)(F)F)nc1N	7.93%
CC(NC(=O)C1Cc2cc(Cl)ccc2O1)c1ccc(F)c(F)c1 (stereo not given)	59.3% (active)
CCC(C)(C)NS(=O)(=O)c1ccc(Cl)c(Cl)c1	82.7% (active)
O=c1c2ccccc2nnn1CSc1ccc(F)cc1	72.2% (active)
O=c1[nH]c2c(Br)c(Br)c(Cl)cc2o1	inactive
CC(NC(=O)c1scnc1Cl)c1ccccc1 (stereo not given)	8.26%
O=[N+]([O-])c1cc(Cl)ccc1NS(=O)(=O)c1cccc(C(F)(F)F)c1	-1.17%
Cc1ccc(-c2nc(C)c(C(C)C)c(N3CCNCC3)n2)cc1	44%
Cc1cc(Br)c(NC(=O)CN(C)Cc2nc3ccccc3s2)c(Br)c1	84.4% (active)
COc1cccc(C2Oc3ccccc3C3CC(c4ccc5c(c4)OCCO5)=NN32)c1 (stereo not given)	103% (active)
Clc1ccc(Cl)c(SCCc2ccccn2)c1	73.3% (active)
CCOC(=O)c1cccc(NC(=O)NC/C=C(\C)CCC=C(C)C)c1	88.1% (active)
CCNC(=O)NC(=O)CSc1nnc(Nc2ccc(C(C)C)cc2)s1	85% (active)
CN(Cc1cc(-c2ccccc2)no1)Cc1cccc2nonc12	27.9%
C=CCNC(=O)C=Cc1cccs1	92.6% (active)
Oc1ccc(-c2nc3cc(Cl)ccc3s2)cc1	36.2%
O=C(Nc1ccc(Oc2cccnc2)cc1)C1CCN(C/C=C/c2ccccc2)CC1	28.8%
CC(=O)Nc1cccc(OCc2ccc(F)cc2)c1	92.5% (active)
Brc1ccc(NCc2ccsc2)cc1	47.5%
O=S(=O)(Nc1ccc(Br)cc1F)c1cccs1	31.8%
CCOc1c(Br)cc(C=CC(=O)c2ccc(F)cc2)cc1OC	-23.1%
Cc1ccc(NC(=O)CCC2CCCO2)cc1Cl (stereo not given)	96.2% (active)

Structure (SMILES)	inhibition
O=C(CSc1ncnc2c1nnn2Cc1ccc(F)cc1)N1CCCCCC1	-40.9%
CC(C)c1cc(=O)[nH]c(-n2nc(-c3cccs3)cc2NC(=O)c2ccc(F)cc2F)n1	99.7% (active)
CCCc1cc(=O)[nH]c(-n2nc(C)cc2NC(=O)CC)n1	100% (active)
CC1CC(=O)NN1C(=O)/C=C/c1cn(-c2ccccc2)nc1-c1ccccc1 (stereo not given)	38.7%
COC(=O)c1cccc(OC(=O)c2cc3c(s2)CCCC3)c1	22%
O=C(NN1CCOCC1)c1ccc(Oc2ccc(F)cc2)cc1	89.4% (active)
O=C(NCC1CCC2(CC1)OCCO2)c1ccc(Cl)cc1F	-19.8%
O=c1c2c3nc4ccccc4nc3n(C3CCCC3)c2ncn1Cc1ccco1	-15.8%
CCCCOc1cccc2c1CCN(CC)C2=O	-1.17%
O=C(C1CC1)N1CCC(NCc2ccc(-c3cccc(Br)c3)s2)CC1	44.8%
Cc1cccc(-c2ccc(NC(=O)C3CCN(C(=O)CCc4ccncc4)CC3)cc2)c1	85% (active)
Cn1nc2c(c1NC(=O)c1ccc(Cc3ccccc3)cc1)CCC2	83.6% (active)
NC(N)=NN=Cc1ccc(-c2ccccc2)cc1	38.6%
CCCc1ccc(CN2CCN(Cc3cccc(F)c3)CC2)o1	45.4%
N#Cc1cccc(CSc2n[nH]c(=O)n2C2CC2)c1	3.74%
O=S(=O)(Nc1ccccc1Br)c1ccccc1Br	91.4% (active)
Cc1ccc(NS(=O)(=O)c2cccc(C(F)(F)F)c2)c([N+](=O)[O-])c1	77.1% (active)
O=C1CCCCC1Sc1nnnn1-c1ccc(O)cc1 (stereo not given)	41%
COc1cccc(C=C2N=C(c3ccccc3OC(F)F)OC2=O)c1	86.9% (active)
Fc1ccc(NN=Cc2c[nH]c3ccccc23)c(F)c1	90.6% (active)
CCCc1nc(C(=O)N2CCOC(c3ccc(Cl)cc3)C2)cs1 (stereo not given)	28.4%
COc1ccc(C)cc1-c1csc(NC(=O)C(C)C)n1	11.6%
COc1ccc(/C=N\Nc2nc(-c3ccc4c(c3)OCCO4)cs2)cc1OC	85.6% (active)
CSC(c1ccc(O)cc1)=[N+]1CCOCC1	99.3% (active)
Cc1ccccc1-c1ncc(CN2CCCC2c2nonc2C)s1 (stereo not given)	27.5%
